# Laboratory results taken from PMC7862700, “An all-to-all approach to the identification of sequence-specific readers for epigenetic DNA modifications on cytosine”.
# Columns and labels:
# Assay in all cases: DAPPL (digital affinity profiling via proximity ligation, sequencing); 10 mM Tris-HCl pH 7.5, 50 mM NaCl, 1 mM DTT, 4% glycerol, room temperature, 30 min; GST-TFs on glutathione beads, 16-mer random dsDNA library, 0.1% formaldehyde crosslink after washing; high values mean tight binding
# FEV = target: T1, FEV (Homo sapiens, UniProt Q99581 1-238); conditions: protein: recombinant; tags: N-terminal GST; dsDNA, one strand shown
# T1 sequence: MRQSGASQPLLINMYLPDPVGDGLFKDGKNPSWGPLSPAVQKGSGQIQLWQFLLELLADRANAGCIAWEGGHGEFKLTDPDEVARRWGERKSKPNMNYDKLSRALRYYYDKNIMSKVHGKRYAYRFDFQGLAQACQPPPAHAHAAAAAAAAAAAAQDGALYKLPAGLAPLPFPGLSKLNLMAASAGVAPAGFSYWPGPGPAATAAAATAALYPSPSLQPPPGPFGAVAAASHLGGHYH
# Procedure, shortened: (§1)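 Yeast served to express human transcription factors as GST fusions, which were then captured on glutathione beads and labelled with DNA barcodes. Pooled with a tag-only sample, they were incubated with 200 nmole of a 16-mer random double-stranded DNA library for 30 min at room temperature in Tris/NaCl/DTT/glycerol buffer, washed, crosslinked with 0.1% formaldehyde, ligated by proximity, amplified by PCR and sequenced. Dividing each hexamer's read frequency for a factor by its frequency for the tag-only sample gives the binding signal.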
# ETV5 = ETV5 (Homo sapiens, UniProt P41161 1-510); conditions: protein: recombinant; tags: N-terminal GST; dsDNA, one strand shown
# Procedure, shortened: as §1
# HSF1 = HSF1 (Homo sapiens, UniProt Q00613 1-529); conditions: protein: recombinant; tags: N-terminal GST; chain copies: 3; dsDNA, one strand shown
# Procedure, shortened: as §1
# SPIC = target: T2, SPIC (Homo sapiens, UniProt Q8N5J4 1-248); conditions: protein: recombinant; tags: N-terminal GST; dsDNA, one strand shown
# T2 sequence: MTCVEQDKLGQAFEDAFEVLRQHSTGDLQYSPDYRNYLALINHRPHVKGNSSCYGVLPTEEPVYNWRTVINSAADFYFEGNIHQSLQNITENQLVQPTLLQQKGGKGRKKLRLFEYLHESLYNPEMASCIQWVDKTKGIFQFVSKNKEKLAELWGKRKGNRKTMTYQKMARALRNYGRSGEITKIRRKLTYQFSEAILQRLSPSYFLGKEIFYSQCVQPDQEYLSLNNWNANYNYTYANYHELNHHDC
# Procedure, shortened: as §1
# ELF4 = ELF4 (Homo sapiens, UniProt Q99607 1-663); conditions: protein: recombinant; tags: N-terminal GST; dsDNA, one strand shown
# Procedure, shortened: as §1
# ELK4 = target: T3, ELK4 (Homo sapiens, UniProt P28324-2 1-405); conditions: protein: recombinant; tags: N-terminal GST; dsDNA, one strand shown
# T3 sequence: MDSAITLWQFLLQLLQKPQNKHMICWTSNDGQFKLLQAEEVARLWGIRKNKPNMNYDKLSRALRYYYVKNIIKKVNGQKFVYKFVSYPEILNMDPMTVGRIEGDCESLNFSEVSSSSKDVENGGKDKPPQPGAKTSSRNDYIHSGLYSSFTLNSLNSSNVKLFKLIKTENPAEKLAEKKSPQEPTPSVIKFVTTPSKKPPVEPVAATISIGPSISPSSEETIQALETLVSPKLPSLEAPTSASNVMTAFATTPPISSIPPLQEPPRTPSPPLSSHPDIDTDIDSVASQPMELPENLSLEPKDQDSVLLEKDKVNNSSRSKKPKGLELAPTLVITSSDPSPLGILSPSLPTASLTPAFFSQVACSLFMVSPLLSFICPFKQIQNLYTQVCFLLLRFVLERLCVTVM
# Procedure, shortened: as §1
# ETV2 = target: T4, ETV2 (Homo sapiens, UniProt O00321 1-342); conditions: protein: recombinant; tags: N-terminal GST; dsDNA, one strand shown
# T4 sequence: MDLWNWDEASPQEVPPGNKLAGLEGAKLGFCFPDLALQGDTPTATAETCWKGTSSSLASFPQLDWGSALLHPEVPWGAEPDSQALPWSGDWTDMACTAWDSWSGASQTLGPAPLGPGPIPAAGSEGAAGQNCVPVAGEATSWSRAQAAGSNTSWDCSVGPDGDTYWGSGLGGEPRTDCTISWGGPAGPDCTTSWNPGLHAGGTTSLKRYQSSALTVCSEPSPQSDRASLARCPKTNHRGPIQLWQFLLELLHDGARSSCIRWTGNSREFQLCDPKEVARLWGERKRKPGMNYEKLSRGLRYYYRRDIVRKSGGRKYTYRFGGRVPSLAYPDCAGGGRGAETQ
# Procedure, shortened: as §1
# ELF3 = target: T5, ELF3 (Homo sapiens, UniProt P78545 1-371); conditions: protein: recombinant; tags: N-terminal GST; dsDNA, one strand shown
# T5 sequence: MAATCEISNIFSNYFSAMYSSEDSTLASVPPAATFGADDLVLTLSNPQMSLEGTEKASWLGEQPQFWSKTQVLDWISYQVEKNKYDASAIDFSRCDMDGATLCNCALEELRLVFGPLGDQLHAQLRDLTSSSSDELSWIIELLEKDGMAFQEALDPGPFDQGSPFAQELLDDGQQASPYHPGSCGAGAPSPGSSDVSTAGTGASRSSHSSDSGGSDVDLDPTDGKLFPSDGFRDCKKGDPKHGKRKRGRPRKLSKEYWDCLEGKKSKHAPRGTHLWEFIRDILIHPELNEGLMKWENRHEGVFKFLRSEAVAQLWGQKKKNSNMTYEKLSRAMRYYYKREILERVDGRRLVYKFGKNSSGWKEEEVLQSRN
# Procedure, shortened: as §1
# CRX = CRX (Homo sapiens, UniProt O43186 1-299); conditions: protein: recombinant; tags: N-terminal GST; dsDNA, one strand shown
# Procedure, shortened: as §1
# ETV1 = ETV1 (Homo sapiens, UniProt P50549 1-477); conditions: protein: recombinant; tags: N-terminal GST; dsDNA, one strand shown
# Procedure, shortened: as §1
# ERF = target: T6, ERF (Homo sapiens, UniProt P50548 1-548); conditions: protein: recombinant; tags: N-terminal GST; dsDNA, one strand shown
# T6 sequence: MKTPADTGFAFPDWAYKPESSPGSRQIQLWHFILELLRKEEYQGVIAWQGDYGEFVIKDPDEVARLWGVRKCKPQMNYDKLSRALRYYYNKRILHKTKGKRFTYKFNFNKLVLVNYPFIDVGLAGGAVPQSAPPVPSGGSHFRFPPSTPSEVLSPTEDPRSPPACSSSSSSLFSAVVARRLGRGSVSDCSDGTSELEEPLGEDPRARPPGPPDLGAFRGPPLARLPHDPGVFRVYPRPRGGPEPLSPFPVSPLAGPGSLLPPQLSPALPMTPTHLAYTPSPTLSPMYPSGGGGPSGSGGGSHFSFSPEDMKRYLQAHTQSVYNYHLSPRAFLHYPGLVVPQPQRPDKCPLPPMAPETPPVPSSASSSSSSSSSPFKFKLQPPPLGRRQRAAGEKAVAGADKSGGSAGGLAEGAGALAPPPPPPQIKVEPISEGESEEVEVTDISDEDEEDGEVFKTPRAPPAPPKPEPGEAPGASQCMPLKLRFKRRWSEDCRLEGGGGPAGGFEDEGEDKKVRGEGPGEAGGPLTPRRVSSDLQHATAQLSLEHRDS
# Procedure, shortened: as §1
# ETV3L = target: T7, ETV3L (Homo sapiens, UniProt Q6ZN32 1-361); conditions: protein: recombinant; tags: N-terminal GST; dsDNA, one strand shown
# T7 sequence: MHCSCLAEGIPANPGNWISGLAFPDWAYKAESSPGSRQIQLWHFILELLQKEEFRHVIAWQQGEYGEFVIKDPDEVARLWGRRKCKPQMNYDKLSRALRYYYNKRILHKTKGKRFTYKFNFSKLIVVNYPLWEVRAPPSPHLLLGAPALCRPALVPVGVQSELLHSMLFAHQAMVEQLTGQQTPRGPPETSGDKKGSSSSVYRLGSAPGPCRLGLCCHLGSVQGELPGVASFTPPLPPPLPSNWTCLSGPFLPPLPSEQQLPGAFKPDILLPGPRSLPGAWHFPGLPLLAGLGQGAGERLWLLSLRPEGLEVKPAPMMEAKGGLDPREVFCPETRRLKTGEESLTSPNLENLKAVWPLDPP
# Procedure, shortened: as §1
# ETS2 = target: T8, ETS2 (Homo sapiens, UniProt P15036 1-469); conditions: protein: recombinant; tags: N-terminal GST; dsDNA, one strand shown
# T8 sequence: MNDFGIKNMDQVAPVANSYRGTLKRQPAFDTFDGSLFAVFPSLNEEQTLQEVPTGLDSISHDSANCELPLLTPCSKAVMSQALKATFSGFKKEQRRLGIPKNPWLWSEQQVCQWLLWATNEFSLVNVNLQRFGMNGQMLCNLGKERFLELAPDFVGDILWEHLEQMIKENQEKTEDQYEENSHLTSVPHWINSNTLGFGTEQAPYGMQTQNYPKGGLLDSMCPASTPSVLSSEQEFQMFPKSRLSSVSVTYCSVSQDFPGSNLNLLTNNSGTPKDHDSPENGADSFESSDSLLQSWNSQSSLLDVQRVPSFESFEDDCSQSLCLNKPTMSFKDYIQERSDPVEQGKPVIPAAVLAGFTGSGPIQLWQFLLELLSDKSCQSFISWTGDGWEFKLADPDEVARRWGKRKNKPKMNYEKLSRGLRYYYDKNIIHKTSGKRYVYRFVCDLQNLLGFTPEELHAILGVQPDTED
# Procedure, shortened: as §1
# SPDEF = target: T9, SPDEF (Homo sapiens, UniProt O95238 1-335); conditions: protein: recombinant; tags: N-terminal GST; dsDNA, one strand shown
# T9 sequence: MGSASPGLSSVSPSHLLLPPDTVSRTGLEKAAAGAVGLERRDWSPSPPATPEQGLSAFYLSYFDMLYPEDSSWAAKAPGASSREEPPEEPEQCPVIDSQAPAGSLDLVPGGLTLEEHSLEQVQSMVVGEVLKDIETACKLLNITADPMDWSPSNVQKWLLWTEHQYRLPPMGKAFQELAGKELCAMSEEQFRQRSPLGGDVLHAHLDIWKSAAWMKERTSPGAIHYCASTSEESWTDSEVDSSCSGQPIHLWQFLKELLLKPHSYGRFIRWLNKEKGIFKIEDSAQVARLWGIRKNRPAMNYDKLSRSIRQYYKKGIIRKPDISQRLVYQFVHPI
# Procedure, shortened: as §1
# ETV7 = target: T10, ETV7 (Homo sapiens, UniProt Q9Y603 1-341); conditions: protein: recombinant; tags: N-terminal GST; dsDNA, one strand shown
# T10 sequence: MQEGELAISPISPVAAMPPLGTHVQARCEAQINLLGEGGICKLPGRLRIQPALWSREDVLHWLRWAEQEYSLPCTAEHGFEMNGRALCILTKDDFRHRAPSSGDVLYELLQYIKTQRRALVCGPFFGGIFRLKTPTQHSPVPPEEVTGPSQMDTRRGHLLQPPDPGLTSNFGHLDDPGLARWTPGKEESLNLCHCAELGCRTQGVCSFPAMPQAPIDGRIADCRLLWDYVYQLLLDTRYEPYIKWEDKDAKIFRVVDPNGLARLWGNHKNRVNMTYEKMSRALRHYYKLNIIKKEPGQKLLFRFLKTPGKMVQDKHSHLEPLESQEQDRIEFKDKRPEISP
# Procedure, shortened: as §1
# ETV6 = ETV6 (Homo sapiens, UniProt P41212 1-452); conditions: protein: recombinant; tags: N-terminal GST; dsDNA, one strand shown
# Procedure, shortened: as §1
# CRX, sequence (O43186 whole entry): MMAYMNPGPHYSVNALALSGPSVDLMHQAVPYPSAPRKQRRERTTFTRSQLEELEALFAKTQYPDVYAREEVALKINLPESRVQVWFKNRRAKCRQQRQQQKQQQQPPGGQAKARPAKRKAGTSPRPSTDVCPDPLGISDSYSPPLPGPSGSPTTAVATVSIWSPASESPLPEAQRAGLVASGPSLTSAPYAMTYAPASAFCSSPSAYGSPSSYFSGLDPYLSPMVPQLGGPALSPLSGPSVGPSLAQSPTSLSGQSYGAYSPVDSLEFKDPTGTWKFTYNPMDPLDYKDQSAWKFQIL
# ETV6, sequence (P41212 whole entry): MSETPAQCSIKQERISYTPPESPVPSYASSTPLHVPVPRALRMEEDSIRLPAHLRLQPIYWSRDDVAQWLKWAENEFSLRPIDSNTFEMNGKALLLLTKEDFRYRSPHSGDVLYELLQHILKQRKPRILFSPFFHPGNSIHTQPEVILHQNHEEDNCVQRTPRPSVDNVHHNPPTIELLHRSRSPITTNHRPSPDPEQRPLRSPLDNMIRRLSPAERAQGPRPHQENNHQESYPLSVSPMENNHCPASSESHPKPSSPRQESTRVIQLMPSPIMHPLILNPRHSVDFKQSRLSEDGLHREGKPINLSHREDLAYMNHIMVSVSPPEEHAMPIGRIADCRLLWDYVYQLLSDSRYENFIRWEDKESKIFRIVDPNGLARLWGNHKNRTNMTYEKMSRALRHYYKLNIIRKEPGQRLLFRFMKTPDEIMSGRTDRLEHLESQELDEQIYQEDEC
# HSF1, sequence (Q00613 whole entry): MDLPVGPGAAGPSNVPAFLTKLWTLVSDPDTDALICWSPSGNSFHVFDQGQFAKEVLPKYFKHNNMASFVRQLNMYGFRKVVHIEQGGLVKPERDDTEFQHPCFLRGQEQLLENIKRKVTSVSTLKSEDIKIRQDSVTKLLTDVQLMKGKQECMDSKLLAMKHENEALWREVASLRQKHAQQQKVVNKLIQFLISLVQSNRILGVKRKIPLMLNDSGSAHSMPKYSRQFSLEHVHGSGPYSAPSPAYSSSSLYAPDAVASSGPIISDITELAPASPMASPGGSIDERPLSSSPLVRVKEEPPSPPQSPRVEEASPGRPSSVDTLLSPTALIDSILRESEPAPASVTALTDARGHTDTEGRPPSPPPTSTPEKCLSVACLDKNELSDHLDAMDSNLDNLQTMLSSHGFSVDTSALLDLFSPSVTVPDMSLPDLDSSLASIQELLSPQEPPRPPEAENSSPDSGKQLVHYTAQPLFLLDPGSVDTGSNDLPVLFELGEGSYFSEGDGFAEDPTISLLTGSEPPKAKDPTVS
# ETV1, sequence (P50549 whole entry): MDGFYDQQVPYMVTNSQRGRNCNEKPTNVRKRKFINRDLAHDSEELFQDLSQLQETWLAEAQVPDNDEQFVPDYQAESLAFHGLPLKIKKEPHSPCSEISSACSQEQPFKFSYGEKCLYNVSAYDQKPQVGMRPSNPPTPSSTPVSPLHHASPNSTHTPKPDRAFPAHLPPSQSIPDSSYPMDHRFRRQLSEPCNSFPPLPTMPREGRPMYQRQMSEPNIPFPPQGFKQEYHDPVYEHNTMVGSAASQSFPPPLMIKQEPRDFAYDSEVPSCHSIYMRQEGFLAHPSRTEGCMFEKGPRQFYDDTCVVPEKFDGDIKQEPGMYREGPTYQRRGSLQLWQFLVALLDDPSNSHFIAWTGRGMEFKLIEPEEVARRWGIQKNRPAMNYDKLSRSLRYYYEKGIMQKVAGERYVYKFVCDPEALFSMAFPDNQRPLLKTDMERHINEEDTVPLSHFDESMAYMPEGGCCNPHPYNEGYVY
# ELF4, sequence (Q99607 whole entry): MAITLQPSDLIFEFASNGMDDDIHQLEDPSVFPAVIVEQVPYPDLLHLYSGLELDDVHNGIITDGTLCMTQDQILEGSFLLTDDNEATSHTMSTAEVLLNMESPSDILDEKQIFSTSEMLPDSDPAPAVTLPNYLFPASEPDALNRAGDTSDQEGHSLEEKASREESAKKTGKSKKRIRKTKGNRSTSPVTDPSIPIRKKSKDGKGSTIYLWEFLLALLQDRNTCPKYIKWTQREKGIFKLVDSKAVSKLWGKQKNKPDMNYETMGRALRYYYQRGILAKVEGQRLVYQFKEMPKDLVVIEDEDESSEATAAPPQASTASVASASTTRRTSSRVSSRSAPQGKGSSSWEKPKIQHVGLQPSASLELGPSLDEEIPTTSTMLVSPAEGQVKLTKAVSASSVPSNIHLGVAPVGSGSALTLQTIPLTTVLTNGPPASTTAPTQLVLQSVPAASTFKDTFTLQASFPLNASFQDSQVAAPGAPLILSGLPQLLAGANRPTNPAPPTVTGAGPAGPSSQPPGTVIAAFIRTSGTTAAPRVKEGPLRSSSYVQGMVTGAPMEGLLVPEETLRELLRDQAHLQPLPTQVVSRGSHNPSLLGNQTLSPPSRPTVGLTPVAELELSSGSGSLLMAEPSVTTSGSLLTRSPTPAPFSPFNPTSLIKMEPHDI
# ETV5, sequence (P41161 whole entry): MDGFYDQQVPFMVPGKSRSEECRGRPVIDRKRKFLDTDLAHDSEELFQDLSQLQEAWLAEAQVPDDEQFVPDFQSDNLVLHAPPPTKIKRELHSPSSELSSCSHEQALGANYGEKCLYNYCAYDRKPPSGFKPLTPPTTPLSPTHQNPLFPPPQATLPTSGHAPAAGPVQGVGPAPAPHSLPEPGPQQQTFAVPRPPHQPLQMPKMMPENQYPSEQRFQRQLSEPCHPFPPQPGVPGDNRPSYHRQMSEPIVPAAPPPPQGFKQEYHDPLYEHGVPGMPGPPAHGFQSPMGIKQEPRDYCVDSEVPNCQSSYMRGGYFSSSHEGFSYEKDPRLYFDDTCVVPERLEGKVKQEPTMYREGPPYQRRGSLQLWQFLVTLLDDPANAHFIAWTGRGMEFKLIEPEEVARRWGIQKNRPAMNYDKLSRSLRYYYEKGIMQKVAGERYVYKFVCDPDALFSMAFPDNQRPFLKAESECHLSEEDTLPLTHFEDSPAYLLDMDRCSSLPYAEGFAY
sequence,measurement,setting,value
CGAAAA,binding signal,FEV,"1.04 fold enrichment (6-mer frequency, TF over GST control)"
same,binding signal,ETV5,"1.13 fold enrichment (6-mer frequency, TF over GST control)"
same,binding signal,HSF1,"1.85 fold enrichment (6-mer frequency, TF over GST control)"
same,binding signal,SPIC,"1.07 fold enrichment (6-mer frequency, TF over GST control)"
same,binding signal,ELF4,"1.11 fold enrichment (6-mer frequency, TF over GST control)"
same,binding signal,ELK4,"1.12 fold enrichment (6-mer frequency, TF over GST control)"
same,binding signal,ETV2,"1.04 fold enrichment (6-mer frequency, TF over GST control)"
same,binding signal,ELF3,"1.01 fold enrichment (6-mer frequency, TF over GST control)"
same,binding signal,CRX,"1.12 fold enrichment (6-mer frequency, TF over GST control)"
same,binding signal,ETV1,"1.06 fold enrichment (6-mer frequency, TF over GST control)"
same,binding signal,ERF,"1.17 fold enrichment (6-mer frequency, TF over GST control)"
same,binding signal,ETV3L,"1.09 fold enrichment (6-mer frequency, TF over GST control)"
same,binding signal,ETS2,"1.08 fold enrichment (6-mer frequency, TF over GST control)"
same,binding signal,SPDEF,"1.02 fold enrichment (6-mer frequency, TF over GST control)"
same,binding signal,ETV7,"1.17 fold enrichment (6-mer frequency, TF over GST control)"
same,binding signal,ETV6,"1.08 fold enrichment (6-mer frequency, TF over GST control)"
